Source: PubChem
Pf Dd2 inh: qHTS Primary assay for Inhibitors of Plasmodium falciparum Dd2 growth in vitro; P. falciparum Dd2 growth, SYBR Green, 72 h; Potency, µM (doses to about 28.9 µM), most hits filed as inhibitors; 4.3% of 120,000 active; AID 1347417, 2020; active = well fitted inhibition curve with a large enough effect; note: nearly all actives have a fitted effect of over 65% in size
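Infected erythrocytes (Dd2, 0.3% parasitemia, 2.5% hematocrit final) are added to compound in RPMI-1640/Albumax II medium, grown 72 h at 37C in low oxygen, then lysed with saponin/Triton-X containing SYBR Green and read by fluorescence.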
A number is an active result; n = inactive; [ ] = remark or other dose. Many of the other results were omitted from the sample, so hits are more common in it than they were.

SMILES | Pf Dd2 inh
COc1ccc(-c2nn3c(-c4ccccc4C)nnc3c3ccccc23)cc1 | 11µM
Cc1ccc(NC(=O)N2CCC(CCNC(=O)c3cccc(F)c3)CC2)cc1F | 12.6µM
CNC(=O)[C@@H]1CN(C(=O)Cc2cccc(Cl)c2)C[C@H]1CO | n
Cc1ccc(Nc2c(-c3ccc(C)cc3)nc3c(C)cccn23)cc1 | n
Fc1ccc(CCNc2nccc(-c3cccnc3)n2)cc1 | n
COC[C@@H]1CN(C(=O)c2ccc(C#N)cc2)C[C@H]1C(N)=O | n
COCCCn1c(CN(C)CCc2ccccc2)cnc1S(=O)(=O)C1CCCC1 | n
N#Cc1ccc(CN2CCn3c(nnc3-c3ccncc3)C2)cc1 | n
O=C1CC(c2ccccc2)N(Cc2ccncc2)CCCN(C(=O)CN2C(=O)CCC2=O)CCN1 (stereo not drawn) | n
Cc1ccc(N2C(=O)CS(=O)(=O)C23C(=O)N(Cc2ccc(Cl)cc2)c2ccccc23)cc1C (stereo not drawn) | 2.2µM
CCOc1ccc(CN2CCCC(CCC(=O)Nc3ccccc3F)C2)cc1CO (stereo not drawn) | n
C[C@@H]1CN(C(=O)Cc2ccc3c(c2)OCO3)C[C@]1(C)O | n
COCc1cc(C[C@@H]2C[C@H](NC(=O)CC(C)(C)C)C2(C)C)no1 | n
O=C(NCCC1CCCCC1)c1ccc2nccn2c1 | n
COC(=O)CNC(=O)C1CCc2nnc(-c3ccc(Cl)nc3)n21 (stereo not drawn) | n
CCOC(=O)c1ccc2nc(C)cc(Nc3cccc(C(=O)O)c3)c2c1 | n
CC(C)C1CN(c2cncc(C(=O)N3CCCC3)n2)CCC(=O)N1CC1CC1 (stereo not drawn) | n
COc1cccc(CN2CCC3(Cc4ccccc4NC3=O)C2)c1 (stereo not drawn) | n
N#Cc1cccc(NC(=O)CN2C(=O)NC3(CCOCC3)C2=O)c1 | n
O=C(c1ccncc1)N1CCn2c(nnc2-c2cncc(Br)c2)C1 | n
Cc1ccc(-c2noc(-c3ccccc3NC(=O)C3CC(=O)N(c4ccc(C)cc4)C3)n2)cc1 (stereo not drawn) | 1.4µM
CN1CCN(c2cc(=O)c3ccnc(-c4ccc(Cl)cc4)c3o2)CC1 | n
CCOC(=O)Cc1ccc(NC(=O)NCc2cccn2Cc2ccccc2)cc1 | n
O=C(c1cocn1)N1CCNc2cnc(Nc3cccc(C(F)(F)F)c3)nc2C1 | n
CCc1ccc2nc(N3CCC(C(=O)O)CC3)sc2c1 | n
SMILES | Pf Dd2 inh
COc1cccc(CC(=O)N2[C@@H]3CC[C@H]2CC(NC(=O)c2ccc(F)cc2)C3)c1 (stereo partly drawn) | n
CCN(Cc1ccccn1)C(=O)c1csc2nc(-c3cc(C)ccc3C)cn12 | n
O=C(NCC1(COc2ccc(C(F)(F)F)cn2)C[C@@H](O)[C@@H](O)C1)C1CC1 (stereo partly drawn) | n
Cc1ccc(-n2c(=O)c3cccnc3n2CC(=O)NCc2ccc(Cl)cc2)cc1 | n
CNC(=O)N1CCOc2ccc(CCC(=O)NCC3CC3)cc2C1 | n
CCNC(=O)C1C(c2ccc(NC(=O)c3cccc(Cl)c3)cc2)OC(=O)N1Cc1ccc(C)cc1 (stereo not drawn) | n
O=C(NC1CCCCC1)C1CN(C(=O)c2ccc(Cl)s2)CC12CCOCC2 (stereo not drawn) | n
Cc1ccc(C2Cn3nnc(C(=O)N4CCC(C(=O)NCc5cc(F)ccc5F)CC4)c3CO2)cc1 (stereo not drawn) | n
CC(C)CN1C[C@@H](C(=O)O)C[C@@H](C(=O)Nc2ccc(F)cc2)C1 | n
CCCC1c2nccn2CCCN1C(=O)c1noc(C)c1COC (stereo not drawn) | n
COc1ccc(-c2cc(N3CCCN(C(=O)CCCc4ccccc4)CC3)n[nH]2)cc1 | 2.24µM
CCOC(=O)C1(Cc2ccccc2F)CCCN(C(=O)C2=C(C)OCCO2)C1 (stereo not drawn) | n
COc1ccc(C2=NOC3(CCCN(Cc4ccc(C(F)(F)F)cc4)C3)C2)cc1 (stereo not drawn) | n
NC[C@H]1O[C@@H]2C[C@@H](CC(=O)N3CCC(F)(F)C3)O[C@@H]2[C@@H]1O | n
CCOc1ccc(-c2nnc3n2CCCC3)cc1OCC | n
CCOC(=O)CCNC(=O)NCC(=O)N1CCCCCNC(=O)CC1c1ccccc1 (stereo not drawn) | n
C[C@@H]1CN(C(=O)CN(C)Cc2ccccc2F)C[C@]1(C)O | n
O=C(Cc1cccs1)N1CC[C@H]2COC(=O)N2c2cc(F)ccc2C1 | n
O=C(COc1ccc(F)cc1)N1CCCC(c2noc(COc3ccccc3)n2)C1 (stereo not drawn) | 6.3µM
COc1cccc(CN2C(=O)OC3(CCN(C(=O)CCc4cccnc4)CC3)C2(C)c2cccnc2)c1 (stereo not drawn) | n
Cc1ccc(NC(=O)Nc2csc3c2CCCC3)c(C)c1 | n[5.79 µM]
CC(=O)N1CCC(Cc2ccc(C(=O)N(C)Cc3cccnc3)cc2)CC1 | n
CCOc1cc(=O)n2c(c1C(=O)Nc1ccc(C)c(F)c1)CCCC2 | n
COc1ccccc1-c1cnc(Nc2ccc3c(c2)OCCO3)c2c1CCO2 | n
Cc1ccc(N(CC(=O)Nc2ccc(C)c(F)c2)S(=O)(=O)c2c(C)n[nH]c2C)cc1 | 8.9µM
SMILES | Pf Dd2 inh
O=C(CC(F)(F)F)N1CCC(c2noc(-c3ccccc3)n2)C1 (stereo not drawn) | n[5.79 µM]
CC1=C(C(=O)OC(C)C)C(c2ccccc2F)N2C(CC(=O)N3CCCC3)=CSC2=N1 (stereo not drawn) | n
Cc1noc(-c2ccc(C(C)(C)C)cc2)c1C(=O)NCc1cc(F)cc(F)c1 | 10µM
CCOC(=O)c1ccc(N2C(=O)Cc3cc(OCC)c(OCC)cc3C2c2ccccc2)cc1 (stereo not drawn) | n
O=C(O)C1=NOC2CN(C(=O)C3CCCCC3)CC12 (stereo not drawn) | n
Cc1cc(C)cc(OCCn2c(CCNC(=O)C3CCCCC3)nc3ccccc32)c1 | n
O[C@@H]1CC(CNCc2ccc(F)cc2)(COc2ccc(C(F)(F)F)cn2)C[C@@H]1O (stereo partly drawn) | 4µM
COc1ccc(NC(=O)N2CCc3c(C(=O)N(C)C)cccc32)cc1 | n
Cc1ccccc1CC(=O)N1CCC2(CC1)NC(=O)N(c1ccc(F)cc1)N2 | n
CCOC(=O)c1ccc(N2C(=O)c3n[nH]c(-c4ccco4)c3C2c2ccc(O)c(OCC)c2)cc1 (stereo not drawn) | n
CN(CC1CCOCC1)C(=O)NC1CCCC1 | n
O=C(c1ccc2c(Cl)c3c(nc2c1)CCCC3)N1CCN(c2ccccc2)CC1 | n
COc1cc(C2C(C(=O)OCC(C)C)=C(C)N=C3SCCC(=O)N32)ccc1OCc1ccccc1 (stereo not drawn) | n
CN1CC2(CCN(C(=O)CCCc3ccccc3)CC2)CC1C(=O)N1CCOCC1 (stereo not drawn) | 2.2µM
